47 compounds from PubChem BioAssay AID1851 (National Center for Advancing Translational Sciences (NCATS), 2009) can be followed below.

SMILES strings stand for the structures. Out of some 16,000 compounds screened, about 4,000 (25%) were called active. Roughly 26% stayed inconclusive and do not appear here. The list is a sample of the results. Unmarked numbers belong to inactive results. Calls follow the shape of the dose curve; as a rule, active = well fitted curve in the direction sought with a large enough effect; inconclusive = small, poorly fitted or top-dose-only effect, or effect the other way; inactive = no such curve, though single readings can be large or run the other way.
% is scaled to controls: 0 for no effect and ±100 for the full control effect.

Chain of Cytochrome P450 2C9 (Homo sapiens) (P11712 whole entry, looked up): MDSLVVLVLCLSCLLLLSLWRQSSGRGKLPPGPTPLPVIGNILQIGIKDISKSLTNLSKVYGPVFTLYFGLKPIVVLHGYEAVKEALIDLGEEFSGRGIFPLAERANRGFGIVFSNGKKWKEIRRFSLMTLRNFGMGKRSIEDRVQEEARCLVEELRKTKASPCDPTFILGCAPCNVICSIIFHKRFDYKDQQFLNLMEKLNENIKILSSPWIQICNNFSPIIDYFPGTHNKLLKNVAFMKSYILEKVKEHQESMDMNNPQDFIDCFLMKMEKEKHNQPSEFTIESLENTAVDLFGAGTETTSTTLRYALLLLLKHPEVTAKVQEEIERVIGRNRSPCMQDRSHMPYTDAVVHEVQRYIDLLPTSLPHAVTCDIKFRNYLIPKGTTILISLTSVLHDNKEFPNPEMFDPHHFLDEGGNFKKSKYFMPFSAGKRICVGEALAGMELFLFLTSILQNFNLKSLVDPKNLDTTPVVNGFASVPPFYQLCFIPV

This assay addresses Cytochrome P450 2C9 (Homo sapiens) (UniProt P11712). In words: Cytochrome panel assay with activity outcomes. Conditions: recombinant CYP, pro-luciferin dealkylation, luminescence, p450-cyp2c9; series mostly up to 57.1 µM; activity, negative = inhibition: at the top concentration.
By AC50 is commonly meant the midpoint of the concentration-response curve, whichever way the signal moves. For `O=C(Cn1cnc2ccccc2c1=O)NCCC(=O)Nc1ccc2c(c1)OCCO2`, the AC50 is 6.31 µM (active).
Still for that read-out and setting: the result for `CC(C)n1c(O)c(/C=C2\C=Nc3ccccc32)sc1=Nc1ccccc1` reads 2.51 µM (active).
Regarding `CN(C)C(=O)c1ccc(-c2nc(NCc3ccccc3)c3ccccc3n2)cc1`, the activity, negative = inhibition was -4.46% [at 2.29 µM].
Turning to `COC(=O)c1ccccc1NS(=O)(=O)c1ccc2c3c(cccc13)C(=O)N2`, the AC50 is 0.178 µM (active).
Consider `Cn1cnnc1SCC(=O)OCN1C(=O)c2ccccc2C1=O`, for which the “activity, negative = inhibition” value is -14.3%.
Still for that read-out and setting: the result for `Cc1ccccc1-c1nccc(NCCN2CCOCC2)n1` reads 15.8% [at 2.29 µM]; that for `CS(=O)(=O)Nc1cccc(-c2cncnc2Nc2ccccc2)c1`, -11.4% [at 2.29 µM].
On the same count and under the same terms, the result for `COc1ccc(-c2nc3cnc(Nc4ccccc4)nc3n(CCC#N)c2=O)cc1` reads 7.37%; that for `O=C(O)c1cccc(C(=O)O)c1S(=O)Cc1ccccc1` (configuration not stated), 7.56% [at 11.4 µM].
Consider `Cc1cc(Cl)ccc1Nc1sc(C(=O)c2cc3cc(Cl)ccc3o2)c(N)c1C#N`, for which the AC50 was 1.26 µM (active).
With `O=C(c1ccco1)N1CCC2(CCCN(Cc3ccccc3)C2)CC1`, the “activity, negative = inhibition” value is -28.9%.
The same measure, in the same setting: the result for `Cc1c(C2CCN(CCc3ccccc3)CC2)noc1-c1ccc(Cl)cc1` reads -12.1%; that for `Cc1noc(C)c1-c1ccc2ncnc(N3CCN(C)CC3)c2c1`, -6.38% [at 2.29 µM].
Regarding `CNC(=S)Nc1ccc(Nc2ccccc2)cc1`, the AC50 was 39.8 µM (active).
As to `Cn1c(=O)c2c(nc(Cc3ccccc3)n2CC(=O)O)n(C)c1=O`, the activity, negative = inhibition is -4.06% [at 11.4 µM].
Still for that read-out and setting: the result for `c1nc(NC2CCNCC2)c2cc(-c3ccoc3)ccc2n1` reads -8.97% [at 2.29 µM].
In the case of `CCC(CC)C(=O)NCCN1CCN(C(=O)C(CC)CC)CC1`, the “activity, negative = inhibition” value is -25.1%.
With `Cc1cccc(C(CC(=O)N2CCCC2)c2ccccc2)c1O` (configuration not stated), the AC50 is 3.98 µM (active).
Turning to `CCCS(=O)(=O)N1CCN(CC2CC=CCC2)CC1` (configuration not stated), the “activity, negative = inhibition” value was -43.6%.
Still for that read-out and setting: the result for `CC(=O)Nc1ccc2c(c1)OCCO2` reads -11.3%.
For `O=C1NC(c2cccc([N+](=O)[O-])c2)=CCN1c1ccccc1O`, the AC50 was 1 µM (active).
Turning to `CC(C)CC(=O)N1CCC(O)(CS(=O)(=O)Cc2ccc(Cl)cc2)CC1`, the “activity, negative = inhibition” value is -24.6%.
On the same count and under the same terms, the result for `C[C@@]1(C(NC(=O)Cc2ccccc2)c2ccc(-c3ccccc3)cc2)C[C@H]1C1CCCCC1` (some centres not stated) reads -6.75%; that for `COc1ccc2[nH]cc(CCNc3cc(-c4ccoc4)ncn3)c2c1`, -23.3% [at 2.29 µM]; that for `O=C(O)c1cccnc1C(=O)O`, 1.96%.
Regarding `CCN(CC)CCNc1ccc(CO)c2sc3ccccc3c(=O)c12`, the activity, negative = inhibition is 9.87% [at 25.6 µM].
Still for that read-out and setting: the result for `O=c1[nH]c2ccccc2c2ccccc12` reads -16.3%.
As to `Cc1ccc(CC(=O)N2CC(C)OC(C)C2)cc1` (configuration not stated), the “activity, negative = inhibition” value is 6.48%.
On to `c1ccc(NN(Cc2cnccn2)c2ccccc2)cc1`, for which the AC50 was 3.16 µM (active).
For the compound `NN(CC(=O)O)CC(=O)O`, the activity, negative = inhibition is 17.7% [at 11.4 µM].
Consider `Cc1nnc(SCc2nc(N)nc(Nc3ccccc3)n2)s1`, for which the AC50 is 10 µM (active).
Same read-out and setting: the result for `CCCCCOC(=O)c1c(N)n(CCOC)c2nc3ccccc3nc12` reads 5.01 µM (active).
Turning to `Cc1cc(Cl)ccc1Oc1ncnc2oc(-c3ccccc3)cc12`, the AC50 was 4.47 µM (active).
Consider `COc1ccc(C(=O)N/N=C(\C)Cn2nc([N+](=O)[O-])cc2C)cc1`, for which the “activity, negative = inhibition” value was -17.7%.
The same measure, in the same setting: the result for `CCc1cc2c(nc1CC)CCN(CC/C(C)=N/O[C@@H]1O[C@H](COC(C)=O)[C@H](OC(C)=O)[C@H](OC(C)=O)[C@H]1OC(C)=O)C2` reads 1.56% [at 11.4 µM].
The same measure, in the same setting: the result for `Cc1nn(CC(O)COc2ccc3c(c2)CCC3)c(C)c1Br` (configuration not stated) reads -23.7%.
As for `CC(NC(=O)c1ccccc1)c1nc2ccccc2n1Cc1ccccc1F` (configuration not stated), the AC50 was 5.62 µM (active).
Still for that read-out and setting: the result for `COC(=O)[C@@]1(Cc2ccc(F)cc2)[C@H]2c3cc(C(=O)N4CCCC4)n(CCc4ccc(OC)c(Br)c4)c3C[C@H]2CN1C(=O)c1ccccc1` reads 3.16 µM (active).
Same read-out and setting: the result for `O=C(N/N=C/c1cccc(Oc2ccccc2)c1)c1cccc(Br)c1` reads 7.08 µM (active); that for `CN(C)c1ncc2nc(CCc3ccccc3)c(=O)n(CCC#N)c2n1`, 15.8 µM (active).
`Cc1nc(NS(=O)(=O)c2ccc(Br)cc2)c2c3c(sc2n1)CCC3`: the AC50 was 0.224 µM (active).
As for `C[C@@H]1CC[C@H]2C(=O)N3[C@@H](CC[C@@H](C)[C@@H]3c3ccc(Br)cc3)C(=O)N2[C@@H]1c1ccc(Br)cc1`, the AC50 is 3.98 µM (active).
As to `CN(C)Cc1ccccc1-c1cncnc1NC1CC1`, the activity, negative = inhibition was 8.78% [at 2.29 µM].
The same measure, in the same setting: the result for `Cn1c(=O)n2n(c1=O)[C@H]1[C@H](O)[C@H]3O[C@H]3C(=O)[C@H]1CC2` reads 7.6% [at 11.4 µM]; that for `CS(=O)(=O)c1ccccc1COC(=O)Nc1ccc(Cl)cc1`, -21.7%; that for `CC1CCN(c2ccc(/C=N/n3nnnc3N)cc2[N+](=O)[O-])CC1`, -14.5%.
As to `C=CCn1c(SCC)nc2sc3c(c2c1=O)CCc1ccccc1-3`, the AC50 was 10 µM (active).
